Assay outcomes from PubChem BioAssay.
Rows were chosen to be rich in hits. Some 19% of all compounds tested hit in one or more screens of this group.
TDP1 cell CPT = DT40-hTDP1 cell growth loss with CPT. chicken DT40 Tdp1-/-;hTDP1 cells + 20 nM CPT, ATP luminescence, 48 h. Potency, µM (series often up to 46.2 µM), for the others: at the top dose activity change, negative = growth inhibition, usual class: inhibitors. 420,000 tested, 12% active. AID 686979; further: nearly all actives have a fitted effect of over 55% in size
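Cell growth measured by CellTiter-Glo luminescence after a minimum 48 h, 37 C compound exposure with 20 nM CPT in Tdp1-knockout DT40 cells stably expressing hTDP1, seeded 400/well; qHTS titration format.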
KB-3-1 cytotox = kills parental KB-3-1 adenocarcinoma cells. AID 1347075. KB-3-1 viability, CellTiter-Glo ATP luminescence, 72 h. Potency, µM (series often up to 46.1 µM), most hits filed as cytotoxic. 400,000 tested, 1.4% active; further: nearly all actives have a fitted effect of over 60% in size
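Cytotoxicity in the drug-sensitive parental line KB-3-1 was scored as loss of CellTiter-Glo luminescence following 72 h incubation with compound. Values come from curve fitting of normalized concentration-response data.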
KB-V1 MDR tox = kills drug-selected multidrug resistant KB-V1 cells. Potency, µM (doses to about 46.1 µM), most hits filed as cytotoxic. 400,000 tested, 3.4% active. AID 1347076. KB-V1 MDR cells viability, CellTiter-Glo, 72 h; further: nearly all actives have a fitted effect of over 60% in size
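Cytotoxicity toward P-gp-expressing KB-V1 cells was determined as loss of CellTiter-Glo luminescence after 72 h at 37 degrees C. Compounds were tested in quantitative HTS format across a concentration range, with curves fitted to normalized data.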
HT1080-NT tox = kills 2HG-producing HT-1080-NT fibrosarcoma cells; HT-1080-NT fibrosarcoma viability, CellTiter-Glo ATP luminescence, 48 h; Potency, µM (highest dose often 46.1 µM), inactives show top-dose activity, negative = less viability, most hits filed as cytotoxic; 360,000 tested, 1.6% active; AID 686970;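 further: NT is the 2HG producing partner of a matched IDH1 knockdown line; 0% = DMSO-treated cells and -100% = media-only wells without cells; nearly all actives have a fitted effect of over 55% in size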
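Luminescent CellTiter-Glo readout after 48 hours of compound exposure at 37 degrees C defined viability of HT-1080-NT cells. Activity was normalized to DMSO wells and cell-free media wells; concentration-response curves were fitted and assigned curve classes.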
HT1080 IDH1KD tx = HT-1080 IDH1 knockdown cell toxicity (counter line) | HT-1080 IDH1 knockdown viability, ATP luminescence, 48 h | Potency, µM (titrated, usually from 46.1 µM), without a hit: at the highest dose activity, negative = toxicity, usual class: cytotoxic | 360,000 tested, 2% active | AID 686971;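 further: 0% = DMSO wells and -100% = cell-free medium wells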
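HT-1080-IDH1KD cells (IDH1 knocked down), 750/well in RPMI with 5% FBS, treated with compound 48 h at 37 degrees C. Viability by CellTiter-Glo luminescence, normalised to DMSO and no-cell wells; concentration-response curves classed.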
TDP1 cell noCPT = qHTS for Inhibitors of human tyrosyl-DNA phosphodiesterase 1 (TDP1): qHTS in cells in absence of CPT; Potency, µM (top dose mostly 46.2 µM), without a hit: top-dose activity change, negative = growth inhibition, hits mostly inhibitors; 420,000 tested, 15% active; DT40 Tdp1-/- hTDP1 cells, no CPT, ATP luminescence, 48 h; further: nearly all actives have a fitted effect of over 55% in size
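Growth kinetics read by CellTiter-Glo luminescence after ≥48 hr at 37 °C. Cells: DT40 Tdp1-/- stably carrying human TDP1, 400 per well, compound exposure in the absence of CPT (DMSO vehicle).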
* hit, by the source's call; i = inactive; u = inconclusive; x = no result given; [ ] = remark or other dose. The call rests on the fitted dose curve; in most records, active means well fitted curve in the direction sought with a large enough effect; inconclusive means small, poorly fitted or top-dose-only effect, or another doubt; inactive means no such curve, though single readings can be large; an effect the other way counts as inactive or inconclusive. Unless noted, on the % scale 0 is the no-effect control and ±100 the full control effect; potency means the concentration at half of the fitted maximal effect.

SMILES | TDP1 cell CPT | KB-3-1 cytotox | KB-V1 MDR tox | HT1080-NT tox | HT1080 IDH1KD tx | TDP1 cell noCPT
COc1ccc2[nH]cc(CCNC(=O)C3CCCCC3)c2c1 | -3% | i | i | 0% | 0% | u
CN(C)S(=O)(=O)c1ccc2c(c1)N(CC(=O)Nc1ccc(OC(F)(F)F)cc1)C(=O)CS2 | 16µM* | i | i | x | x | u
O=C(OCc1cccc([N+](=O)[O-])c1)c1ccc[nH]c1=O | -9% | i | i | 26% | 13% | -5%
Cc1cc2nc(-c3ccc(SCC(=O)Nc4nccs4)nc3)[nH]c2cc1C | 16µM* | i | u | u | u | 16µM*
CCOc1ccccc1NC(=S)N1CCN(c2nc(-c3ccc(F)cc3)cs2)CC1 | 21µM* | i | i | u | -15% | 15µM*
O=C(NCc1ccccc1)C(=O)Nc1nc(C23CC4CC(CC(C4)C2)C3)cs1 | 23µM* | u | 7.3µM* | -5% | -2% | u
CC(=O)c1ccc(N2CCN(C(=O)C3CCN(S(=O)(=O)Cc4ccccc4)CC3)CC2)cc1 | -24% | i | i | 3% | 7% | u
COc1ccc(-c2nc(-c3ccccc3)c(-c3cc([N+](=O)[O-])ccc3C)[nH]2)cc1OC | 23µM* | u | i | -18% | -9% | 18µM*
Cc1ccc(N2CC(C(=O)Nc3nc4ccc(S(C)(=O)=O)cc4s3)CC2=O)cc1 (stereo unspecified) | -14% | u | 6.5µM* | 0% | -9% | 14%
CC1CCc2nc(NC(=O)C3COc4ccccc4O3)sc2C1 (stereo unspecified) | 16µM* | i | i | -17% | 4% | 21µM*
COc1ccc2c(c1)c1c(c(=O)n(-c3cccc(Cl)c3)c(=O)n1C)n2C | -5% | i | u | x | x | -8%
CCn1c(SCC(=O)Nc2nc(-c3ccc(C)cc3)cs2)nnc1-c1ccccc1O | u | u | i | u | u | u
Cc1[nH]nc2ncc(C(=O)c3cc(F)ccc3O)cc12 | u | u | 8.2µM* | -15% | -15% | u
Cc1cccc(C)c1NC(=O)NCCc1c[nH]c2ccccc12 | u | i | u | x | x | u
CSc1cc(-c2ccccc2)n(Cc2ccc(Cl)cc2Cl)c(=O)c1C#N | 18µM* | i | i | 24% | u | 23µM*
CCOC(=O)CCS(=O)(=O)c1nc(-c2ccccc2)cc(C(F)(F)F)n1 | 0.41µM* | u | i | u | 5.2µM* | 0.65µM*
CCN1CCN(c2ncnc3c2cnn3-c2ccc(C)cc2C)CC1 | u | i | i | -4% | -4% | u
CCOc1ccc(N/C(SCc2cccc([N+](=O)[O-])c2)=C(/C#N)C(N)=O)cc1 | u | i | i | -20% | u | 21µM*
CCOC(=O)[C@]12CCCC=C1N(Cc1cccc3ccccc13)C(=O)[C@H](CC(=O)NCc1cccc(C(F)(F)F)c1)C2 | u | i | i | u | -23% | u
CCN1CCOC(CC(=O)Nc2ccc([N+](=O)[O-])cc2)C1=O (stereo unspecified) | 15µM* | i | i | 11% | 13% | u
Cc1cc(C)n(C(C)CC(=O)NCc2ccccc2C)n1 (stereo unspecified) | -15% | i | i | x | x | -11%
COc1ccccc1NC(=O)c1ncoc1-c1ccco1 | -11% | i | i | x | x | 0%
CCOc1ccccc1C(=O)NCC(c1cccs1)S(=O)(=O)c1ccc(F)c(C)c1 (stereo unspecified) | 10% | x | x | x | x | -15%
Cc1nn(Cc2ccccc2)c(C)c1NC(=O)CSc1nc2sc3c(c2c(=O)n1C)CCC3 | u | 9.2µM* | u | 0% | -9% | 18µM*
CC1CCc2nc(NC(=O)CN3CCN(c4ccccc4)CC3)sc2C1 (stereo unspecified) | u | i | i | 2% | -4% | 21µM*
SMILES | TDP1 cell CPT | KB-3-1 cytotox | KB-V1 MDR tox | HT1080-NT tox | HT1080 IDH1KD tx | TDP1 cell noCPT
COc1ccc(NC(=O)c2nnn(Cc3ccccc3C)c2N)c(OC)c1 | -28% | u | i | x | x | 6.5µM*
CSc1ncnc2c1ncn2CCCNCCc1ccccn1 | 6% | i | i | -1% | -2% | 7%
COc1ccccc1N(C(C)=O)C1=C(Cl)C(=O)c2ccccc2C1=O | 0.52µM* | i | i | 18µM* | 7.3µM* | 0.73µM*
Nc1nccnc1C(=O)OCC(=O)c1ccc[nH]1 | -4% | i | i | 15% | 13% | -5%
Cc1ccc(NC(=O)c2sc(-n3nc(C)c(Cc4ccc5c(c4)OCO5)c3C)nc2C)cc1Cl | u | i | i | x | x | u
CN1CC=C2C(C#N)=C(N)C(C#N)(C#N)[C@H](c3ccoc3)[C@H]2C1 | u | i | i | -4% | -4% | 21µM*
O=C(O)c1ccc(CSc2nc(-c3ccccc3)cc(C(F)(F)F)n2)cc1 | u | i | i | -1% | -19% | -17%
Cc1csc(SCC(=O)Nc2cccc(C)c2C)n1 | -29% | i | 16µM* | -1% | 10% | 1%
Cc1ccccc1Cn1c(C(C)O)nc2ccccc21 (stereo unspecified) | u | i | i | -1% | -2% | u
Cc1cccc(S(=O)(=O)c2cn(Cc3ccccc3)c3cc(N4CCC(C)CC4)c(F)cc3c2=O)c1 | 5.8µM* | x | x | x | x | 8.2µM*
CCC(CC)C(=O)Nc1ccc2nc(SCC(=O)N3c4ccccc4CC3C)sc2c1 (stereo unspecified) | 12µM* | u | i | x | x | 16µM*
CC(C)(C)c1csc(N/N=C/c2ccc(O)cc2)n1 | u | i | i | -6% | -7% | u
Cc1ccc(C2NC(=O)c3ccccc3N2)s1 (stereo unspecified) | 5.8µM* | 4.6µM* | 7.3µM* | u | 15µM* | 4.6µM*
COc1ccccc1CC(=O)Nc1ccc(Cl)cc1C(=O)O | 21% | u | i | -4% | -14% | -11%
CCOC(=O)CN1C(=O)N[C@@H](c2cccc(C(F)(F)F)c2)C(C(=O)OC)=C1C | -1% | i | i | 6% | 18% | 5%
Cc1ccccc1OCC(=O)Nc1ccc2nc(SCC(=O)N3CCc4ccccc43)sc2c1 | -5% | i | i | x | x | -1%
